Screens from PubChem.
The full list was thinned out, with hits kept by preference.
14-3-3 PPI: alters human 14-3-3 gamma binding to Raf peptide; P61981; FP, 14-3-3gamma / TMR-pS259-Raf peptide binding; inhibition, % at 40 µM; 0.19% of 160,000 active; AID 422; in the data active = inhibition above about 30%;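 note: 0% = protein plus tracer without compound and 100% = blank with tracer alone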
The depositor's hits bear a star.

SMILES	14-3-3 PPI
COc1cc(OC)c(OC)cc1CC1C(=O)N(C)C(=O)N(C)C1=O	66*
CCCN(CCC)c1ccc([N+](=O)[O-])c2nonc12	-28
COc1cc(CC2C(=O)N(C)C(=O)N(C)C2=O)ccc1OCc1ccccc1	9
Cc1cccc(NC(=O)CN2C(=O)CN=C(c3ccccc3)c3ccccc32)c1C	0
O=P(C(c1ccc2c(c1)OCO2)N1CCOCC1)(N1CCOCC1)N1CCOCC1 (stereo unspecified)	-15
CNCCc1c[nH]c2ccccc12	0
Cn1c(SCc2nc3ccccc3c(=O)n2-c2ccccc2)nc2ccccc21	-26
C=CCN1C(=O)NC(=O)C(Cc2ccc(OC)c(OC)c2)C1=O (stereo unspecified)	0
O=C(CN1C(=O)CN=C(c2ccccc2)c2ccccc21)Nc1cccc(Cl)c1	12
CN1C(=O)C(Cc2cccc3ccccc23)C(=O)N(C)C1=O	6
COc1ccc(OCC(=O)N2CCN(Cc3c[nH]c4ccccc34)CC2)cc1	-5
O=[N+]([O-])c1c(NCCO)ccc2nonc12	-18
O=C(Cc1ccccc1)c1ccccc1	1
Nc1ccc2nonc2c1[N+](=O)[O-]	31*
CN1C(=O)C(Cc2c[nH]c3ccccc23)C(=O)N(C)C1=O	82*
